Assay results from PubChem BioAssay (NCI).
About 79,000 compounds went through this panel and 15% of them were active in at least one assay; those are over-represented in the sample as a whole. Activity calls are given as the source filed them. Rule as the data show it: active = growth inhibition above about 70%; inactive = the rest.

Key:
[1] = NCI Yeast Anticancer Drug Screen. Data for the rad50 strain (AID 155);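 also: 0% = growth of vehicle-only cultures of the same strain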; conditions: S. cerevisiae rad50 strain growth inhibition, hits give high values
How it was run: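 Cells are treated with compound, grown, and their growth is then scored against vehicle-only cultures of the same repair-deficient yeast strain.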

[2] = NCI Yeast Anticancer Drug Screen. Data for the mec2-1 strain (AID 157); conditions: S. cerevisiae mec2-1 strain, hits give high values
How it was run: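 Using mec2-1 yeast: add compound, measure growth, express inhibition versus vehicle-treated cultures.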

[3] = NCI Yeast Anticancer Drug Screen. Data for the sgs1 mgt1 strain (AID 161);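 also: 0% = growth of cultures given vehicle only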; conditions: S. cerevisiae sgs1 mgt1 strain, hits give high values
How it was run: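 This yeast growth screen uses a strain with defined DNA-repair lesions; compound-treated growth is compared with vehicle-treated growth.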

[4] = NCI Yeast Anticancer Drug Screen. Data for the cln2 rad14 strain (AID 165);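 also: 0% = growth equal to vehicle treated cultures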; conditions: S. cerevisiae cln2 rad14 strain, hits give high values
How it was run: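 Yeast strain cln2 rad14, bearing defects in cell cycle control and DNA repair, serves as the test system; values reflect growth inhibition compared with vehicle.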

[5] = NCI Yeast Anticancer Drug Screen. Data for the bub3 strain (AID 167); conditions: S. cerevisiae bub3 mutant strain, hits give high values
How it was run: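 Part of a panel of yeast mutants defective in DNA damage repair or cell cycle regulation. Each strain is grown with compound, and inhibition is calculated relative to solvent-treated cultures.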

[6] = NCI Yeast Anticancer Drug Screen. Data for the mlh1 rad18 strain (AID 175); conditions: S. cerevisiae mlh1 rad18 strain growth inhibition, hits give high values
How it was run: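 Steps: expose repair-defective yeast to compound; measure growth; express inhibition against vehicle-treated controls.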

[7] = at 5.0 µM (retest, dose inferred, filed as 0.5)
[8] = at 50.0 µM (retest, dose inferred, filed as 5.0)

Measured: growth inhibition

C/C([O-])=C1\Cc2ccccc2C1=O.C/C([O-])=C1\Cc2ccccc2C1=O.CC[O-].CC[O-].[Ti+4]
active: [1]; at 50.0 µM 89% | [2]; at 50.0 µM 89.4% | [3]; at 50.0 µM 91.5% | [4]; at 50.0 µM 81% | [5]; at 50.0 µM 88.6% | [6]; at 50.0 µM 90.7%
inactive: [1]; [7] 25% | [1]; [8] 25% | [2]; [7] 17% | [2]; [8] 17% | [3]; [7] 4% | [3]; [8] 4% | [4]; [7] 4% | [4]; [8] 4% | [5]; [7] 4% | [5]; [8] 4% | [6]; [7] 20% | [6]; [8] 20%

CC(C)C1=C(O)C2=C(C(=O)C1=O)C1(C)CCCC(C)(C)C1C(O)C2OC=O (stereo not given)
active: [1]; [7] 91% | [1]; [8] 95% | [1]; at 50.0 µM 92.2% | [2]; [7] 100% | [2]; [8] 100% | [2]; at 50.0 µM 93.7% | [3]; [7] 99% | [3]; [8] 100% | [3]; at 50.0 µM 93.5% | [4]; [7] 81% | [4]; [8] 99% | [4]; at 50.0 µM 92% | [5]; [7] 100% | [5]; [8] 100% | [5]; at 50.0 µM 92.5% | [6]; [7] 98% | [6]; [8] 99% | [6]; at 50.0 µM 87.5%

O=C(Cc1nc2ccc(Cl)cc2nc1CC(=O)c1ccccc1)c1ccccc1
inactive: [1]; [7] 10% | [2]; [7] 2% | [3]; [7] -2% | [3]; at 50.0 µM 61.7% | [4]; [7] -5% | [4]; at 50.0 µM 67.3% | [5]; [7] -1% | [6]; [7] 7%
active: [1]; [8] 96% | [1]; at 50.0 µM 95.2% | [2]; [8] 93% | [2]; at 50.0 µM 85.5% | [3]; [8] 94% | [4]; [8] 92% | [5]; [8] 97% | [5]; at 50.0 µM 77.5% | [6]; [8] 96% | [6]; at 50.0 µM 96.3%

O=C(/C(=C\I)c1ccccc1)c1ccccc1
inactive: [1]; [7] 6% | [1]; [8] 6% | [2]; [7] -15% | [2]; [8] -15% | [3]; [7] -8% | [3]; [8] -8% | [4]; [7] -6% | [4]; [8] -6% | [5]; [7] -24% | [5]; [8] -24% | [6]; [7] -13% | [6]; [8] -13%
active: [1]; at 50.0 µM 88.5% | [2]; at 50.0 µM 92.5% | [3]; at 50.0 µM 86.4% | [4]; at 50.0 µM 89.9% | [5]; at 50.0 µM 90.2% | [6]; at 50.0 µM 86.7%

CNc1ccc([N+](=O)[O-])cc1
inactive: [1]; [7] -4% | [1]; [8] 13% | [1]; at 50.0 µM 43% | [2]; [7] 1% | [2]; [8] 9% | [2]; at 50.0 µM 12.8% | [3]; [7] -1% | [3]; [8] 11% | [3]; at 50.0 µM -5.2% | [4]; [7] 2% | [4]; [8] 1% | [4]; at 50.0 µM 22.9% | [5]; [7] -1% | [5]; [8] 14% | [5]; at 50.0 µM 31.1% | [6]; [7] 0% | [6]; [8] 19% | [6]; at 50.0 µM 10.3%

Cc1cccc(O)c(=O)c1
inactive: [1]; [7] 12% | [2]; [7] -5% | [3]; [7] 2% | [4]; [7] 8% | [5]; [7] 9% | [6]; [7] 9%
active: [1]; [8] 98% | [1]; at 50.0 µM 99.3% | [2]; [8] 99% | [2]; at 50.0 µM 99.5% | [3]; [8] 98% | [3]; at 50.0 µM 99.5% | [4]; [8] 95% | [4]; at 50.0 µM 99.5% | [5]; [8] 98% | [5]; at 50.0 µM 99.4% | [6]; [8] 96% | [6]; at 50.0 µM 99.5%

Cc1cc(C)c2c(c1)sc1nncn12
inactive: [1]; [7] 62% | [2]; [7] 57% | [3]; [7] 53% | [4]; [7] 46%
active: [1]; [8] 96% | [1]; at 50.0 µM 97.9% | [2]; [8] 96% | [2]; at 50.0 µM 97.8% | [3]; [8] 97% | [3]; at 50.0 µM 96% | [4]; [8] 96% | [4]; at 50.0 µM 97.6% | [5]; [7] 70% | [5]; [8] 97% | [5]; at 50.0 µM 98.9% | [6]; [7] 93% | [6]; [8] 97% | [6]; at 50.0 µM 98.9%

O=C(O)C1CCCCC1.[Ag]
active: [1]; [8] 99% | [1]; at 50.0 µM 90.3% | [2]; [8] 99% | [2]; at 50.0 µM 92% | [3]; [7] 99% | [3]; [8] 99% | [3]; at 50.0 µM 93.2% | [4]; [7] 99% | [4]; [8] 99% | [4]; at 50.0 µM 91% | [5]; [7] 99% | [5]; [8] 100% | [5]; at 50.0 µM 90.6% | [6]; [8] 100% | [6]; at 50.0 µM 90.5%
inactive: [1]; [7] 43% | [2]; [7] 42% | [6]; [7] 34%

Cc1ccc(S(=O)(=O)N/N=C/c2oc(-c3cccc([N+](=O)[O-])c3)c(-c3cccc([N+](=O)[O-])c3)c2[N+](=O)[O-])cc1
inactive: [1]; [7] 56% | [1]; [8] 56% | [2]; [7] 17% | [2]; [8] 17% | [3]; [7] 50% | [3]; [8] 50% | [4]; [7] 27% | [4]; [8] 27% | [5]; [7] 31% | [5]; [8] 31% | [6]; [7] 57% | [6]; [8] 57%
active: [1]; at 50.0 µM 86.7% | [2]; at 50.0 µM 92.7% | [3]; at 50.0 µM 92.1% | [4]; at 50.0 µM 91.7% | [5]; at 50.0 µM 87.9% | [6]; at 50.0 µM 89.7%

Cn1cnc([N+](=O)[O-])c1Sc1ccc(Cl)cc1
active: [1]; [8] 93% | [1]; at 50.0 µM 93.8% | [2]; [8] 92% | [2]; at 50.0 µM 76.9% | [3]; [8] 98% | [3]; at 50.0 µM 90.9% | [5]; [8] 92% | [5]; at 50.0 µM 83.2% | [6]; [8] 97% | [6]; at 50.0 µM 90.3%
inactive: [1]; [7] 16% | [2]; [7] 8% | [3]; [7] 11% | [4]; [7] 2% | [4]; [8] 61% | [4]; at 50.0 µM 42.2% | [5]; [7] 0% | [6]; [7] 5%
